Results reported in article PMC4242493, “Sequence specificity incompletely defines the genome-wide occupancy of Myc”.
The full ranking holds about 33,000 sequences; the median of “normalized occupancy” is about 0.075, and the highest 2% start at about 0.095. The full list was thinned out, with the highest values kept by preference.

Target: MaxL homodimer (Homo sapiens, UniProt P61244 1-160)
Assay: universal protein-binding microarray (PBM); PBS-based mixture, 10 nM His-tagged protein dimer, 2% milk, 200 ng/uL BSA, 50 ng/uL salmon testes DNA, 0.02% TX-100; detection with Alexa 488 anti-His antibody;; high values mean tight binding
Settings: protein: recombinant; tags: C-terminal His-tag (pET21a); chain copies: 2; dsDNA, one strand shown
Procedure, shortened: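 A His-tagged protein dimer at 10 nM was incubated on Agilent 4 x 44 K arrays of the 'all 10-mer' universal design, then labelled with 10 ng/μL fluorophore-conjugated anti-His antibody and scanned on a GenePix 4400A. A fluorescence intensity was assigned to each 8-mer. Binding occupancy is each such intensity normalised to that of the highest-ranked one.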

MaxL homodimer, sequence (P61244 whole entry): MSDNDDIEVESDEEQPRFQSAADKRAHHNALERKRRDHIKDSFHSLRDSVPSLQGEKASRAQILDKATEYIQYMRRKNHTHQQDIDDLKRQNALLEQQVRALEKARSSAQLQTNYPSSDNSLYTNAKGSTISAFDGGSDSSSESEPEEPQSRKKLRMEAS

| Sequence | binding signal [normalized occupancy] |
| --- | --- |
| CCCGTAAA | 0.0752 |
| CTCTCGAA | 0.0729 |
| CGCCACAA | 0.076 |
| CATGTTCG | 0.0882 |
| GAAGTGAC | 0.0733 |
| ATGTCACG | 0.101 |
| TCTCGAAA | 0.0729 |
| AGTGCGCA | 0.076 |
| CATACACG | 0.097 |
| CTACGCAC | 0.0773 |
| ATACGAGA | 0.0785 |
| AGAGTTTG | 0.073 |
| ACTCGTGG | 0.0955 |
| CTACGTGA | 0.0799 |
| ACAATGCG | 0.0867 |
| ACCATGCC | 0.0954 |
| ACACAGGC | 0.0789 |
| ACATGTTC | 0.0965 |
| CCACGCGA | 0.131 |
| ATTGAAGC | 0.0724 |
| GGATGCTA | 0.0763 |
| AACAAGAA | 0.0753 |
| CGTGGTCC | 0.0896 |
| ACGCGTGA | 0.114 |
| AAACGTTG | 0.0765 |

| Sequence | binding signal [normalized occupancy] |
| --- | --- |
| AACACGTG | 0.706 |
| AGATGCTA | 0.0746 |
| CACGCGGC | 0.151 |
| ACTCCAGT | 0.0743 |
| ACTTAAAT | 0.0746 |
| CGTGTTCA | 0.1 |
| CACGCACG | 0.096 |
| CTCAGTAC | 0.0743 |
| AGCTCGTG | 0.0836 |
| GACATCCC | 0.0774 |
| AGCGTGAT | 0.1 |
| CTACACGA | 0.0821 |
| CCGTCCTC | 0.0798 |
| AATCTAAA | 0.0727 |
| CTTGTGTA | 0.0811 |
| TGGGTCAA | 0.0772 |
| ACGAGACA | 0.0856 |
| ACGTGATC | 0.108 |
| CGACGCTA | 0.0724 |
| ACCACAAA | 0.0758 |
| CACGTGAG | 0.245 |
| CCCATGCA | 0.0973 |
| AGCACACG | 0.0942 |
| GGTCGGAC | 0.0772 |
| CTGCTCCC | 0.0741 |

| Sequence | binding signal [normalized occupancy] |
| --- | --- |
| TGATGGCA | 0.08 |
| TACGAACA | 0.0754 |
| CATGTACC | 0.0843 |
| AAGTGTTC | 0.0784 |
| AGCATGGC | 0.102 |
| AGGCACGC | 0.0914 |
| TCACGCAA | 0.0764 |
| TACGTGGA | 0.0878 |
| ACGCCATG | 0.102 |
| ATACACGA | 0.0889 |
| CAGGTGGG | 0.101 |
| CAACAATC | 0.0759 |
| CACACATA | 0.0896 |
| GATGTCCA | 0.0757 |
| CCGCGCGC | 0.0828 |
| AATGTACG | 0.0761 |
| TCATGCGA | 0.0877 |
| CATGTGAG | 0.128 |
| CATGCGTC | 0.113 |
| AGATGTTG | 0.0819 |
| CTATGGGA | 0.0764 |
| ACATTGAA | 0.0824 |
| CTTTTGGA | 0.0744 |
| CGCCATCC | 0.077 |
| ACACGCCC | 0.0863 |

| Sequence | binding signal [normalized occupancy] |
| --- | --- |
| GGACCCCA | 0.0794 |
| ATGAGTAC | 0.0839 |
| CGCGGGAC | 0.0733 |
| AGTATGTG | 0.081 |
| AATGCATC | 0.0763 |
| GTGGACCA | 0.0775 |
| CCTGCATC | 0.0807 |
| ACCATATG | 0.118 |
| AGGCACAT | 0.098 |
| AAGTGCAT | 0.085 |
| CAAGGGGC | 0.0772 |
| CTTCCCCA | 0.0787 |
| CGCGCACG | 0.0959 |
| TACGTGAA | 0.0794 |
| CTATGCTC | 0.0822 |
| GCAATCAC | 0.0763 |
| AATGTGGA | 0.0903 |
| ATCATTCG | 0.0804 |
| GCGTGTCA | 0.0867 |
| AGGTGGGC | 0.0818 |
| CCTCGTGC | 0.133 |
| AGACTTGG | 0.0722 |
| CACGGGGA | 0.0894 |
| AGAGCATG | 0.0989 |
| ATGTGGTA | 0.0922 |

| Sequence | binding signal [normalized occupancy] |
| --- | --- |
| CTCGCACC | 0.0733 |
| AATGCATT | 0.0797 |
| AGGCGTTA | 0.0751 |
| ATCATGAG | 0.09 |
| CATGCTAA | 0.091 |
| ATATGCTC | 0.0928 |
| CTTATAGA | 0.0769 |
| GACGTGCA | 0.0797 |
| AGAGTCGC | 0.0764 |
| CTCGAAAA | 0.0738 |
| GAGACCCA | 0.0745 |
| CGTTACAC | 0.0819 |
| CCGATAAA | 0.0723 |
| GAATTATA | 0.0789 |
| GCAACAGA | 0.0747 |
| CACCACGC | 0.119 |
| AATACATG | 0.0934 |
| GTGCACTA | 0.0769 |
| ACACGCGG | 0.143 |
| AATATGTA | 0.0801 |
| AAGTATAG | 0.0813 |
| AACGTGCC | 0.096 |
| ACAGCGTC | 0.0731 |
| ACGGATGC | 0.0722 |
| GATGTGCC | 0.0796 |

| Sequence | binding signal [normalized occupancy] |
| --- | --- |
| AACGTGCA | 0.109 |
| CTTCTTTA | 0.075 |
| CAAGTGTG | 0.086 |
| AGTATCAA | 0.0766 |
| AGCATGTA | 0.106 |
| GCAATCTA | 0.0722 |
| AACTCTAC | 0.0729 |
| AAATGTAA | 0.0834 |
| CTCCAGTA | 0.0743 |
| GATATAAA | 0.0756 |
| AAGGTGAC | 0.0729 |
| AACATCCA | 0.0849 |
| CATATGTC | 0.0943 |
| AGGTGTAT | 0.0924 |
| ACACACGT | 0.0986 |
| CATGCGGG | 0.121 |
| ATTATTCG | 0.0765 |
| GAGTGTAC | 0.0756 |
| CCGTGAGA | 0.0755 |
| ATTCATGC | 0.0905 |
| AGTGCTAG | 0.0731 |
| AGCGTTCA | 0.0757 |
| ATCATGTC | 0.0895 |
| AGCATACA | 0.087 |
| GTGTGAGA | 0.0806 |

| Sequence | binding signal [normalized occupancy] |
| --- | --- |
| ATAGCGAA | 0.0727 |
| AAATATAC | 0.0881 |
| CCACACGC | 0.0953 |
| ACAACGTG | 0.149 |
| AATGTATC | 0.0876 |
| AATATGGC | 0.0866 |
| ACATCGTA | 0.0832 |
| CATGCATC | 0.0997 |
| GACAAAAC | 0.0749 |
| ACATGAGT | 0.09 |
| AAACATAC | 0.0888 |
| CACACATG | 0.136 |
| AGTAGTGG | 0.0787 |
| AGAGTTAA | 0.0737 |
| CGTAATTC | 0.0757 |
| GGACGTTA | 0.0789 |
| TCGTTCCA | 0.0775 |
| CACGAGTC | 0.0906 |
| CATTGGCG | 0.0762 |
| AGAGTGAC | 0.0747 |
| AACGTGGC | 0.107 |
| ATCACGGC | 0.0739 |
| ACCGTGAC | 0.0781 |
| GCACACGA | 0.0896 |
